D1 ag: activates the human D1 dopamine receptor. P21728. HEK293 T-REx D1 cells, calcium flux, agonist mode. activation, % at 2 µM. actives 1% (n = 360,000); in the data active = activation above about 30%; also: 0% is about no effect
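Tetracycline-induced HEK293 TREx D1 cells, force-coupled to calcium signalling, were dye-loaded with a no-wash calcium kit. Compound was pin-added after a 10 s baseline. Fluorescence was read kinetically at 1 cycle/s for 180 s, with calcium rises flagged as agonism.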
D3 ag: agonists of human D3 dopamine receptor. P35462. D3R DiscoveRx beta-arrestin cells, luminescence, 90 min. max activation, %. actives 0.58% (n = 410,000). AID 652048; in the data active = max activation above about 30%; also: 0% is about no effect
Target sequence (P35462 whole entry, looked up): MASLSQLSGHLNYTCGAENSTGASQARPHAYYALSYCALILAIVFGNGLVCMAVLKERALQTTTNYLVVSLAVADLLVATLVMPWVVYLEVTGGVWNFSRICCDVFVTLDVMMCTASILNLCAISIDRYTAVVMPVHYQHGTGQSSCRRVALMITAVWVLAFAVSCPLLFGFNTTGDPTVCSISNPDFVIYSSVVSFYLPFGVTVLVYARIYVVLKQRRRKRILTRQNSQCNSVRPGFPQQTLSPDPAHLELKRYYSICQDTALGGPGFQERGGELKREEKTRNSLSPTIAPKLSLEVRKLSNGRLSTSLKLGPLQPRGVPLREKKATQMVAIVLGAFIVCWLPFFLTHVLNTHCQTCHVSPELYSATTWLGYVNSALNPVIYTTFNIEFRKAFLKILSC
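Agonist-mode cell screen: cells plated at 1500/well and incubated overnight at 37 °C, then exposed to library compounds for 90 min at 37 °C. Detection reagent was added for 30–60 min at room temperature, and luminescence was read.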
D1 PAM: enhances dopamine response at the human D1 receptor | P21728 | HEK293 TREx D1 cells, calcium flux, dopamine EC20 potentiation | potentiation, % at 10 µM | actives 0.036% (n = 360,000) | AID 504651; in the data active = potentiation above about 30%; also: 0% is about no effect
D1 antag: blocks dopamine activation of the human D1 receptor; P21728; HEK293 TREx D1 cells, calcium flux, dopamine EC80; active compounds read low; activity change, negative = inhibition, % at 10 µM; actives 3.2% (n = 360,000); in the data active = activity change below about -30%; also: % is scaled to controls: 0 for no effect and ±100 for the full control effect
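HEK293 T-REx cells expressing inducible, force-coupled D1 receptor; no-wash Ca dye, 30–90 min RT. Cmpd → 180 s read at 1 Hz → EC80 DA → 180 s read.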
DRD3 antagonist: blocks the human D3 dopamine receptor; max response, negative = inhibition, %; AID 652054; actives 2.5% (n = 360,000); D3R cells, DiscoveRx beta-arrestin luminescence, antagonist mode; active compounds read low; P35462; in the data active = max response below about -50%; inconclusive = no clear call, values can overlap the other calls; also: % is scaled to controls: 0 for no effect and ±100 for the full control effect
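Cells expressing the human receptor were seeded at 1500 cells/well, incubated overnight at 37 degrees C in 5% CO2, then exposed to library compounds with dopamine controls for 90 minutes at 37 degrees C before luminescent detection.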
* marks the source's active call; other numbers are inactive results; u = inconclusive; x = no result given. Most compounds without a hit are left out; they make up all but 6.1% or so of the library.

SMILES	D1 ag	D3 ag	D1 PAM	D1 antag	DRD3 antagonist
Oc1ccc(C=Nc2ccc3ncccc3c2)c(O)c1	3	x	1	-3	x
CCOC(=O)C1(C)CCCN1C(=O)c1snnc1C (centres undefined)	x	-5	x	x	-51*
COc1ccc(C2C=C(c3ccccc3)Nc3nc(NC(=O)c4cccc([N+](=O)[O-])c4)nn32)cc1 (centres undefined)	1	4	3	1	x
Cc1nnc(NC(=O)c2ccc(S(=O)(=O)N(C)Cc3ccccc3)cc2)o1	1	1	2	-12	-72*
CC1=C(C(=O)N2CCOCC2)CC(CC(=O)NCCc2ccccn2)C(=O)N1CCC1=CCCCC1 (centres undefined)	x	-7	x	x	-17
Cc1nn(C)c(C)c1S(=O)(=O)N1CCCC(C(=O)NCCc2ccc(Cl)cc2)C1 (centres undefined)	0	6	-2	10	75
O=Cc1c(NCc2ccc(F)cc2)c2ccccc2[nH]c1=O	4	-12	-9	-36*	-10
CC(=O)Nc1ccc(NC(=O)C2CC(=O)N(c3ccccc3Cl)C2)cc1 (centres undefined)	14	4	2	-31*	43
CC(/C=N/Nc1nc(N2CCCCC2)nc(N2CCCCC2)n1)=C\c1ccccc1	4	39*	-5	-18	-18
O=C(NCC(c1ccco1)N1CCN(c2ccccc2F)CC1)c1ccco1 (centres undefined)	2	39*	-2	-21	2
CC(C)c1nnc(NC(=O)c2nc(S(=O)(=O)Cc3ccccc3)ncc2Cl)s1	1	-24	-2	-24	-64*
CN(C)CCCNC(=O)/C(=N\O)c1ccccc1	5	1	-7	20	-14
COc1ccc(C2C(C#N)=C(N)N(c3sc4c(c3C#N)CCCC4)C3=C2C(=O)CC(C)(C)C3)cc1 (centres undefined)	2	-1	-9	1	-8
Cc1c(C(=O)NCc2cccc(Cl)c2)sc2nc3n(c(=O)c12)CCCC3	32*	8	-1	-16	x
O=C(CSc1nccn1-c1ccc(F)cc1)Nc1ccc(OC(F)(F)F)cc1	0	4	-5	-76*	x
COc1ccc(/C=N/Nc2ncccc2[N+](=O)[O-])c(OC)c1	-2	-3	3	16	-54*
OCC1(Cc2ccccc2)CCCN(Cc2c[nH]c3ccccc23)C1 (centres undefined)	14	-30	-2	12	-57*
CC(C)N(Cc1nc(-c2ccc(Cl)cc2)no1)C(=O)c1ccco1	5	8	-6	-16	x
COc1ccc(Cl)cc1-c1nc(SCC(N)=O)n[nH]1	0	4	2	4	0
CCCNC(=O)CSc1nc(-c2ccc(OC)cc2)cc(C(F)(F)F)n1	0	11	2	-7	x
O=C(O)c1cccc(N2C(=O)C=CC2=O)c1	x	8	x	x	-7
O=C1CC(SCc2nc3ccccc3[nH]2)C(=O)N1c1ccc(F)cc1 (centres undefined)	2	-4	-3	11	-66*
Cc1ccc(NC(=O)Cn2cnc3cc([N+](=O)[O-])ccc3c2=O)cc1	1	-1	4	-13	-5
NC(=O)C1(N2CCCCC2)CCN(Cc2ccc(F)cc2)CC1	-1	-28	-8	-9	-88*
Cc1ccc(N/C(N)=N/c2nc(C)cc(N3CCCCC3)n2)c(C)c1	16	3	-8	-99*	12
SMILES	D1 ag	D3 ag	D1 PAM	D1 antag	DRD3 antagonist
O=c1c2ccccc2nc2n1CC/C2=C/N1CCN(c2cccc(C(F)(F)F)c2)CC1	9	-38	-4	-15	-91*
O=C1CCc2cc(S(=O)(=O)N3CCC(C(=O)NC4CCCC4)CC3)ccc2N1	0	1	-4	-31*	0
O=C(Nc1ccccc1)C1CC(=O)N(Cc2ccccc2)C1 (centres undefined)	3	3	14	0	-8
CCN(Cc1cnn(C)c1)C(=O)c1ccc(OC2CCN(S(=O)(=O)N(C)C)CC2)cc1	9	3	-5	-42*	1
O=C(CNC(=O)c1ccccc1)OCc1cccc([N+](=O)[O-])c1	4	-2	-3	-8	-18
COc1ccc(-n2ccnc(NCc3cccs3)c2=O)cc1	2	0	-4	-34*	x
Cc1cc(C(=O)CSc2n[nH]c(N)n2)c(C)n1-c1ccc(F)cc1	-3	-4	-6	16	-26
COc1nc(-c2ccccc2)ccc1-c1noc(-c2ccccc2)n1	6	7	0	-11	4
COc1ccc(NC(=O)CN(C)C(=O)COc2ccccc2Cc2ccccc2)cc1	5	-23	-4	-11	-7
CCc1ccc(-c2nc(CN3CCC(C(=O)NCCc4ccc(OC)c(OC)c4)CC3)c(C)o2)cc1	30*	0	-6	-25	-9
O=C(O)c1cc(Br)ccc1NS(=O)(=O)c1cccc2nsnc12	1	6	-4	-2	16
CN1C[C@H]2c3ccccc3Oc3ccc(Cl)cc3[C@@H]2C1	x	-26	x	x	x
CCc1nc(SCC(=O)Nc2ccnc3ccccc23)n[nH]1	12	4	-3	-46*	5
O=C(CCCCCN1C(=O)C2C3C=CC(C3)C2C1=O)Nc1nccs1 (centres undefined)	8	5	x	-14	-18
COc1ccc(-c2cc(-c3ccc(Cl)cc3)n[nH]2)c(O)c1	1	-1	-6	-34*	10
CCCOc1ccc(S(=O)(=O)NCc2ccc(OC)cc2)cc1	17	10	-3	-44*	-10
O=c1ncccn1C1OC(CO)C(O)C1O (centres undefined)	x	3	x	x	11
O=c1[nH]c(SCc2cccc(Cl)c2)nc2c1CCC2	6	8	2	-16	x
CC(C)CCn1cnc2c1c(=O)[nH]c(=O)n2Cc1ccccc1	2	2	0	10	-5
O=C(NCCc1ccccc1)C(=O)NCC1(c2ccccc2)CCCC1	9	-5	-8	-31*	5
CC(=O)NC(NC(=S)Nc1ccc(N=Nc2ccccc2C)cc1C)C(Cl)(Cl)Cl (centres undefined)	1	-1	-2	15	-81*
Cc1ccc(NS(=O)(=O)N2CCCCC2)cc1	x	-3	x	x	11
CCN(CC)S(=O)(=O)c1cc(-c2nnc(-c3ccc(Br)cc3)o2)ccc1Br	2	-10	-2	5	-65*
COCOCCn1cc(CN2CCS(=O)(=O)N(Cc3ccc(-c4cccc(CO)c4)cc3)C(CC(C)C)C2=O)nn1 (centres undefined)	x	1	x	x	1
Cc1cc(C(F)F)n2nc(C(=O)Nc3cccc(C(F)(F)F)c3)nc2n1	-1	-2	-5	-40*	u
Cc1ccc(/C=C2\CCC3=C2OC(N)=C(C#N)C3c2ccc(C)cc2)cc1 (centres undefined)	135*	-5	-5	-57*	3
COc1ccc(/C=N/N=C2/CC(C)(C)Cc3n[nH]c(=O)cc32)cc1	4	0	3	-10	1

Source: PubChem BioAssay (National Center for Advancing Translational Sciences (NCATS))
